Screening data as filed in PubChem BioAssay.
Most compounds without a hit are left out; they make up all but 3.9% or so of the library.
NSD2 inh – inhibitors of human histone methyltransferase NSD2 | O96028 | NSD2 peptide methylation, AlphaScreen, 120 min | inhibition, % at 12.5 µM | 310,000 tested, 0.54% active; in the data active = inhibition above about 50%
Glyco luc inh – N-linked glycosylation inhibition; reporter increase, % at 12.5 µM; D54 ERlucT glycosylation luciferase reporter, 24 h; percent of 100 nM tunicamycin response; AID 588692; 360,000 tested, 0.23% active;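 active = mean luciferase reporter signal, scaled so untreated is 0 and the glycosylation-blocking control 100, at or above a set limit in every replicate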;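 also: luciferase carries N-glycosylation sites so blocking glycosylation raises the light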
Casp6 inh – caspase-6 (human) enzyme inhibition | P55212 | purified caspase-6, Z-VEID-R110 cleavage fluorescence | inhibition, % at 12.5 µM | 350,000 tested, 0.53% active | AID 686996;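 active = mean inhibition across replicates at least about 35%, with every replicate also reaching that limit, limit read from the data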
SUMO Mot1 rescue – SUMOylation pathway inhibition by Mot1-301 growth rescue. S. cerevisiae Mot1-301 growth rescue, ATP luminescence, 38.5C; percent above DMSO median, 100 means doubled. growth rescue, % at 18.8 µM. 320,000 tested, 1% active;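 active = every valid replicate shows activation above 250% relative to neutral control wells; inactive = the rest, any valid replicate at or below 250%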
ALR H2O2 inh – human ALR oxidase inhibition via reduced H2O2 | 290,000 tested, 3.8% active | P55789 | inhibition, % (test concentration not listed) | purified ALR, DTT oxidation, H2O2 HRP-luminol luminescence;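 active = mean replicate inhibition above about 79%, with every replicate also reaching it, limit read from the data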
CDK5 inh – blocks human CDK5/p35 kinase activity; 330,000 tested, 0.01% active; inhibition, % at 10 µM; Q00535+Q15078; Recombinant CDK5/p35, ADP-Glo luminescence, 60 min; AID 488839;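 active = highest replicate inhibition of at least 50% and at least 75% of replicates reaching 50%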
Target sequence (Q00535 whole entry, looked up): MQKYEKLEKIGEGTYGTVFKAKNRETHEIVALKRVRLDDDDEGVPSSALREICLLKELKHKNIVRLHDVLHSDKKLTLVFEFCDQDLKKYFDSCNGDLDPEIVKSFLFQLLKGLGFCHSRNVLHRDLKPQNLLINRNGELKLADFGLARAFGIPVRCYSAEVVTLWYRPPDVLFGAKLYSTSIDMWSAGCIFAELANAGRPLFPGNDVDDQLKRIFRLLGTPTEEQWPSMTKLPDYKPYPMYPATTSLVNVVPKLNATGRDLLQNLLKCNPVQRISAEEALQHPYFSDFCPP
Target sequence (Q15078 whole entry, looked up): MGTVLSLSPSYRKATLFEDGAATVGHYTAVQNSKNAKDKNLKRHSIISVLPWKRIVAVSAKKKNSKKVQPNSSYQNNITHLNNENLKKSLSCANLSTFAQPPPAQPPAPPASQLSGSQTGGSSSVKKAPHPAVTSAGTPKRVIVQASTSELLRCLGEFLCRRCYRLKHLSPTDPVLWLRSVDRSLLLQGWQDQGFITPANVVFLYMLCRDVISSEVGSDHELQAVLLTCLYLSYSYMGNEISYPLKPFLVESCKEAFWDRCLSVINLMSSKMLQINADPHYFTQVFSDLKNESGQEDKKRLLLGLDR
Hits are given with their value; - = inactive; . = no result given.

SMILES | NSD2 inh | Glyco luc inh | Casp6 inh | SUMO Mot1 rescue | ALR H2O2 inh | CDK5 inh
Cc1ccc(NC(=O)CN(C)C(=O)COC(=O)c2ccc(NC(=O)CC#N)cc2)cc1 | - | - | - | - | 90 | -
CCc1ccc(N=C2NC(=O)/C(=C/c3cc(Br)c(OCC(=O)O)c(OC)c3)S2)cc1 | - | - | 64 | - | 98 | -
COc1ccccc1S(=O)(=O)N[C@H]1CC[C@@H](CC(=O)N2CCN(C)CC2)O[C@@H]1CO | . | . | - | . | . | .
C[C@H](NC(=O)C[C@@H]1C[C@H]2c3cc(NC(=O)CN(C)C)ccc3O[C@H]2[C@H](CO)O1)c1ccccc1 | . | . | - | . | . | .
Cc1ccnc2nc(C(=O)Nc3cc(Cl)ccc3N3CCOCC3)nn12 | - | 41 | . | - | - | -
CC1(C)CC(=O)C(C2C3=C(CC(C)(C)CC3=O)Oc3ccccc32)C(=O)C1 (centres undefined) | - | - | - | - | - | -
COc1ccc(NC(=O)c2ccc(Cl)c(NC(=O)c3cccnc3)c2)cc1 | - | . | . | . | . | .
O=C1C(c2ccccc2)=[N+]([O-])c2ccccc21 | . | - | - | - | 91.4 | -
COCC(=O)N1C[C@H]2[C@@H](c3ccccc31)[C@@H](CO)N2Cc1ccccc1Cl | . | . | - | . | . | .
CN1/C(=C/c2cccc[n+]2C)Sc2ccccc21 | . | - | - | - | - | -
O=C1Nc2ccccc2C(O)(C(=O)N2CCCCC2)N1c1ccccc1 (centres undefined) | - | - | . | - | - | -
Cc1ccc(-c2nc(CSCC(=O)N3CCN(C(=O)c4ccco4)CC3)c(C)o2)cc1 | . | - | - | - | 99.2 | -
CCCN=C(C)C1=C(O)c2ccccc2C1=O | - | - | - | - | - | -
O=C(CCNC(=O)C1CCN(S(=O)(=O)c2ccc(F)cc2)CC1)NCc1ccc(F)cc1 | - | - | - | - | - | -
C=C(C)CC1Nc2ccccc2NC1CC(=C)C (centres undefined) | - | - | . | - | 98.6 | -
CC1SC(=NC(=O)c2ccncc2)NC1=O (centres undefined) | - | - | - | - | 90 | -
COC(=O)Oc1ccc(/C=N/NC(=O)CSCc2ccccc2Br)cc1OC | - | - | . | . | 99 | -
COc1cc(CNc2ccc(N3CCOCC3)cc2)cc(Br)c1OC | - | - | . | - | 98 | -
CCc1nnc(N/N=C/c2cc(Br)c(O)cc2O)n1N | - | - | - | - | 82.6 | -
Cc1cc(C(=O)Nc2cccc3c2O[C@@H](CN(C)C(=O)Nc2c(C)noc2C)[C@@H](C)CN([C@@H](C)CO)C3=O)n(C)n1 | . | . | - | . | . | .
Cc1noc(C)c1C(=O)N1CCN(c2ccccc2O)CC1 | - | - | - | - | 99 | -
C[C@H](CO)N1C[C@H](C)[C@H](CN(C)C(=O)Cc2cccnc2)Oc2ncc(C3=CCCCC3)cc2C1=O | . | . | - | . | . | .
COc1ccc2c3c(n(C)c2c1)[C@H](CO)N(C(=O)C1CCOCC1)CC31CCN(C(=O)Nc2cccc(F)c2)CC1 | . | . | - | . | . | .
O=C(NN=Cc1c(O)ccc2ccccc12)c1ccncc1 | - | - | . | . | . | -
O=C(Nc1ccc(C(F)(F)F)cc1)c1ccc2nc[nH]c2c1 | - | - | - | - | - | -
SMILES | NSD2 inh | Glyco luc inh | Casp6 inh | SUMO Mot1 rescue | ALR H2O2 inh | CDK5 inh
Cc1cc(-c2n[nH]c(=S)n2/N=C/c2ccc(Cl)c([N+](=O)[O-])c2)n[nH]1 | - | - | . | - | 96.6 | -
COc1ccc(-c2cc(C(=O)NN=Cc3ccc(O)c(OC)c3)[nH]n2)cc1 | - | . | . | . | . | .
O=C(N/N=C/c1cn(Cc2cccc(F)c2)c2ccccc12)c1cc(O)cc(O)c1 | - | - | 57.4 | - | - | -
Cc1ccc(-c2n[nH]c(=S)n2-c2ccccc2)cc1 | - | - | . | - | - | -
O=C(C[C@H]1C=C[C@@H](NC(=O)c2ccc(F)cc2)[C@H](CO)O1)NCCc1ccncc1 | . | . | - | . | . | .
S=c1[nH]nc(-c2ccccn2)n1/N=C/c1ccc(Br)s1 | - | - | . | - | 96.1 | -
O=C(O)CSc1cc(NS(=O)(=O)c2ccc(Cl)cc2)c2ccccc2c1O | 136.9 | - | 95.8 | - | - | -
Cc1nn(C)c(Cl)c1CN1CCN(CC(C)C)C(CCO)C1 (centres undefined) | - | - | - | - | - | -
O=C(C[C@@H]1C=C[C@H](NC(=O)CCN2CCCCC2)[C@@H](CO)O1)NCc1ccc(Cl)c(Cl)c1 | . | . | - | . | . | .
CCOC(=O)c1cnc(-c2cccc(OC)c2)[nH]c1=O | - | - | . | - | - | -
COc1ccc(NC(=O)CSc2nccn2-c2cccc(OC)c2)cc1 | - | - | . | - | 98 | -
CCN1CC(=O)N2[C@H](CO)[C@@H](c3ccc(-c4ccccc4F)cc3)[C@H]2C1 | . | . | - | . | . | .
Nc1c(S(=O)(=O)c2ccccc2)c2nc3ccccc3nc2n1C1CC1 | . | - | - | - | 99 | -
COc1cccc(-c2nc(CS(=O)(=O)CC(=O)NCCCN3CC(C)CC(C)C3)c(C)o2)c1 (centres undefined) | - | - | - | - | 89.7 | -
N#Cc1cc(-c2ccccc2)oc1NC(=O)c1ccccc1 | - | - | . | - | 79 | -
CC(C)C#Cc1cnc2c(c1)C(=O)N([C@H](C)CO)C[C@@H](C)[C@H](CN(C)C(=O)c1cccc(F)c1)O2 | . | . | - | . | . | .
OCC(CO)(CO)NCC(O)CN1c2ccccc2Sc2ccccc21 (centres undefined) | - | - | . | - | 99 | -
Cc1ccc(Cn2ccsc2=NC(=O)CCl)cc1 | - | - | - | - | 97.0 | -
CCOc1cc(/C=C2\C(=N)N3N=CSC3=NC2=O)ccc1OS(=O)(=O)c1ccccc1 | - | - | - | - | - | -
Oc1ccc(/C=N/Nc2nc(N3CCCC3)nc(N3CCCC3)n2)cc1O | - | - | - | - | 99 | -
CCCNC(=O)Nc1ccc2c(c1)OC[C@@H](C)N(Cc1ccncc1)C[C@H](C)[C@@H](OC)CN(C)C2=O | . | . | - | . | . | .
COc1ccccc1NC(=S)NNC(=O)c1ccc(O)cc1 | - | - | . | - | 99.3 | -
ClCc1csc(-c2ccc(Cl)cc2)n1 | - | - | . | - | 98.2 | -
CC1(C)CC(=O)C2=C(C1)Oc1nc3ccccc3cc1C2C(C#N)C#N (centres undefined) | - | - | . | - | 80 | -
Cc1ccc(/C=N/n2c(C3CCCCC3)n[nH]c2=S)o1 | - | - | - | - | 97 | .
COc1ccc(C(=O)NCCc2cnc[nH]2)cc1OC | - | - | - | 282 | . | -
C[C@@H]1CCCCO[C@H](CN(C)C(=O)NC2CCCCC2)[C@@H](C)CN([C@@H](C)CO)C(=O)c2cc(NC(=O)c3ccncc3)ccc2O1 | . | . | - | . | . | .
